Measured values from the supplement of paper PMC10849652.
Targets with a hit are over-represented here; the source holds about 8,800 in all. About 0.5% of all pairs of compound and target were hits.

Legend:
Assay in all cases: log2 fold change, soluble protein after heating vs DMSO (PISA); higher = thermal stabilisation; K562 lysate, 10 uM; active = over 0.2 and 3.5 SD of the protein, either way, in both replicates (recomputed)
alvocidib = compound: CN1CC[C@H](c2c(O)cc(O)c3c(=O)cc(-c4ccccc4Cl)oc23)[C@H](O)C1 [alvocidib]
How it was run: (§1)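 Thermal stability, expressed as log-two fold change relative to solvent controls, is given from duplicates. Crude K562 extract in PBS pH 7.4 with 1 mM MgCl2, at 1 mg/mL protein, was treated with 10 μM compound for 30 min and heated in aliquots for 3 min across 48°C-58°C. After pooling, adjustment to 0.5% NP-40 at 4°C and centrifugation at 21,000xg for 90 min, supernatant protein was measured by TMTpro 16plex LC-MS/MS with channel sums equalised.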

Tubastatin A = compound: CN1CCc2c(c3ccccc3n2Cc2ccc(C(=O)NO)cc2)C1 [Tubastatin A]
How it was run: as §1

[1] = compound: CNC(=O)C1=CC=CC=C1NC2=NC(=NC=C2Cl)NC3=C(C=C(C=C3)N4CCOCC4)OC
How it was run: as §1

defactinib = compound: CNC(=O)c1ccc(Nc2ncc(C(F)(F)F)c(NCc3nccnc3N(C)S(C)(=O)=O)n2)cc1 [defactinib]
How it was run: as §1

[2] = compound: CNc1nc(-c2ccc3c(N)n[nH]c3c2)cc(N2C[C@@H](C(=O)NC3CCCCC3)CC[C@H]2C)n1
How it was run: as §1

encorafenib = compound: COC(=O)N[C@@H](C)CNc1nccc(-c2cn(C(C)C)nc2-c2cc(Cl)cc(NS(C)(=O)=O)c2F)n1 [encorafenib]
How it was run: as §1

[3] = compound: COC(=O)[C@H](CCSC)NC(=O)C1=C(C=C(C=C1)NC[C@H](CS)N)C2=CC=CC=C2
How it was run: as §1

alisertib = compound: COc1cc(Nc2ncc3c(n2)-c2ccc(Cl)cc2C(c2c(F)cccc2OC)=NC3)ccc1C(=O)O [alisertib]
How it was run: as §1

[4] = compound: COc1cc2nc(-c3cc(F)ccc3O)nc(N[C@@H]3CNC[C@H]3C(C)(C)O)c2cc1OC
How it was run: as §1

gefitinib = compound: COc1cc2ncnc(Nc3ccc(F)c(Cl)c3)c2cc1OCCCN1CCOCC1 [gefitinib]
How it was run: as §1

lapatinib = compound: CS(=O)(=O)CCNCc1ccc(-c2ccc3ncnc(Nc4ccc(OCc5cccc(F)c5)c(Cl)c4)c3c2)o1 [lapatinib]
How it was run: as §1

pictilisib = compound: CS(=O)(=O)N1CCN(Cc2cc3nc(-c4cccc5[nH]ncc45)nc(N4CCOCC4)c3s2)CC1 [pictilisib]
How it was run: as §1

crizotinib = compound: C[C@@H](Oc1cc(-c2cnn(C3CCNCC3)c2)cnc1N)c1c(Cl)ccc(F)c1Cl [crizotinib]
How it was run: as §1

[5] = compound: C[C@H](C1=CC=C(C=C1)C(=O)NC2=C3C=CNC3=NC=C2)N
How it was run: as §1

duvelisib = compound: C[C@H](Nc1ncnc2nc[nH]c12)c1cc2cccc(Cl)c2c(=O)n1-c1ccccc1 [duvelisib]
How it was run: as §1

gandotinib = compound: Cc1cc(Nc2cc(CN3CCOCC3)c3nc(C)c(Cc4ccc(Cl)cc4F)n3n2)n[nH]1 [gandotinib]
How it was run: as §1

tozasertib = compound: Cc1cc(Nc2cc(N3CCN(C)CC3)nc(Sc3ccc(NC(=O)C4CC4)cc3)n2)n[nH]1 [tozasertib]
How it was run: as §1

doramapimod = compound: Cc1ccc(-n2nc(C(C)(C)C)cc2NC(=O)Nc2ccc(OCCN3CCOCC3)c3ccccc23)cc1 [doramapimod]
How it was run: as §1

bafetinib = compound: Cc1ccc(NC(=O)c2ccc(CN3CC[C@H](N(C)C)C3)c(C(F)(F)F)c2)cc1Nc1nccc(-c2cncnc2)n1 [bafetinib]
How it was run: as §1

[6] = compound: Cc1cccc(CC(=O)N2CCc3c2ccc(-c2cn(C)c4ncnc(N)c24)c3F)n1
How it was run: as §1

Measured: log2 fold change

CASP3 (UniProt P42574)
Sequence of UniProt P42574 (P42574 whole entry, looked up): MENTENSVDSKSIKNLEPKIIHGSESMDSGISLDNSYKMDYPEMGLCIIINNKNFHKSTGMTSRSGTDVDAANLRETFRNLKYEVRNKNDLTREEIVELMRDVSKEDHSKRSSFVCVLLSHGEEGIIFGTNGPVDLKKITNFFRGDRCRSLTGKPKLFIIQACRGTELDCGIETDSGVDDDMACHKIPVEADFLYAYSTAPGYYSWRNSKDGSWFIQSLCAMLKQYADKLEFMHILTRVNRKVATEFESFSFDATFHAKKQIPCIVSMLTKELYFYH
inactive: alvocidib 0.045 | Tubastatin A 0.056 | [1] 0.066 | defactinib 0.008 | [2] 0.064 | encorafenib 0.011 | [3] -0.061 | alisertib -0.037 | [4] 0.001 | gefitinib -0.001 | lapatinib 0.013 | pictilisib -0.021 | crizotinib 0.001 | duvelisib 0.007 | gandotinib -0.084 | tozasertib -0.016 | doramapimod 0.005 | bafetinib 0.107 | [6] -0.089
active: [5] 0.249

C18orf25 (UniProt Q96B23)
Sequence of UniProt Q96B23 (Q96B23 whole entry, looked up): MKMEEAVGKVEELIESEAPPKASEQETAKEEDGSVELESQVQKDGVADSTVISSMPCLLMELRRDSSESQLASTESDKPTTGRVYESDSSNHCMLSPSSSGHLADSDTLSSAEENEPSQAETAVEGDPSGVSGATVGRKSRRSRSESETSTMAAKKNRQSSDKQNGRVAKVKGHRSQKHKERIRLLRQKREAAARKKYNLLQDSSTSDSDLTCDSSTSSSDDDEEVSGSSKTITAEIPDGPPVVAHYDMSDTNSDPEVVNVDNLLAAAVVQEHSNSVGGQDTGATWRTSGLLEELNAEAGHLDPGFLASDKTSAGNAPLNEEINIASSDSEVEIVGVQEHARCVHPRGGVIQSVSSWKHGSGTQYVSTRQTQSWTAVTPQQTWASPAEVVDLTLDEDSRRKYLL
inactive: alvocidib -0.014 | Tubastatin A 0.123 | [1] 0.034 | defactinib 0.084 | [2] 0.041 | encorafenib -0.005 | [3] -0.067 | alisertib 0.019 | [4] -0.027 | gefitinib 0.029 | lapatinib 0.017 | pictilisib -0.003 | crizotinib -0.049 | [5] 0.022 | duvelisib -0.046 | gandotinib 0.019 | tozasertib -0.029 | doramapimod 0.019 | bafetinib -0.023 | [6] -0.098

CASP6 (UniProt P55212)
Sequence of UniProt P55212 (P55212 whole entry, looked up): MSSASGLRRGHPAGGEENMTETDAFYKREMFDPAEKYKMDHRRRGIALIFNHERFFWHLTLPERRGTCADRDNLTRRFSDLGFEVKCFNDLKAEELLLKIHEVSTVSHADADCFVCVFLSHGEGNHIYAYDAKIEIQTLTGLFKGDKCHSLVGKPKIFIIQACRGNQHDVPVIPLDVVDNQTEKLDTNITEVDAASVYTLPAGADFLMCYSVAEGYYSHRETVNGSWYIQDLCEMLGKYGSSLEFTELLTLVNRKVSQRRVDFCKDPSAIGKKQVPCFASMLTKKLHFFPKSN
inactive: alvocidib -0.011 | Tubastatin A -0.003 | [1] 0.067 | defactinib 0.039 | [2] -0.046 | encorafenib -0.015 | [3] -0.026 | alisertib 0.023 | [4] -0.029 | gefitinib 0.061 | lapatinib 0.024 | pictilisib -0.004 | crizotinib 0.009 | [5] 0.195 | duvelisib 0.003 | gandotinib -0.02 | tozasertib 0.022 | doramapimod 0.013 | bafetinib 0.054 | [6] -0.038

ATG7 (UniProt O95352)
inactive: alvocidib 0.01 | Tubastatin A -0.075 | [1] 0.001 | defactinib 0.012 | [2] -0.04 | encorafenib 0.021 | [3] -0.031 | alisertib 0.006 | [4] -0.008 | gefitinib 0.019 | lapatinib 0.006 | pictilisib -0.002 | crizotinib -0.015 | [5] -0.037 | duvelisib 0 | gandotinib -0.035 | tozasertib -0.015 | doramapimod 0.02 | bafetinib -0.024 | [6] 0.006

ATG4A (UniProt Q8WYN0)
Sequence of UniProt Q8WYN0 (Q8WYN0 whole entry, looked up): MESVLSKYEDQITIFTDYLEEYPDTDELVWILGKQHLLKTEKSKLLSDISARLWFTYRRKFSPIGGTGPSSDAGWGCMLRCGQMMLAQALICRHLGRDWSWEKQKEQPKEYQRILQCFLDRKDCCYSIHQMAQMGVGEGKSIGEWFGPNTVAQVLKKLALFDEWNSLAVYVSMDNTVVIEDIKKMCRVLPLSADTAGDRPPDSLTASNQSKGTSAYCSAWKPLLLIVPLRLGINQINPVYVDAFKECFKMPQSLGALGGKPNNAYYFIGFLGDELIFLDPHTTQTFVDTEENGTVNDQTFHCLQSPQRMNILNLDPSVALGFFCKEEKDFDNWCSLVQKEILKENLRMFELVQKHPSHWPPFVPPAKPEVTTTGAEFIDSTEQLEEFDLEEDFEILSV
inactive: alvocidib 0 | Tubastatin A -0.104 | [1] 0.042 | defactinib 0.036 | [2] 0.01 | encorafenib 0.037 | [3] -0.087 | alisertib -0.016 | [4] -0.001 | gefitinib 0.052 | lapatinib -0.017 | pictilisib -0.02 | crizotinib -0.033 | [5] -0.061 | duvelisib -0.009 | gandotinib -0.025 | tozasertib 0.044 | doramapimod 0.008 | bafetinib -0.014 | [6] 0.063

CCDC51 (UniProt Q96ER9)
inactive: alvocidib 0.127 | Tubastatin A -0.037 | [1] -0.001 | defactinib 0.008 | [2] 0.038 | encorafenib -0.008 | [3] -0.001 | alisertib 0.016 | [4] -0.066 | gefitinib 0.022 | lapatinib -0.038 | pictilisib -0.055 | crizotinib -0.01 | duvelisib -0.034 | tozasertib 0.007 | doramapimod -0.053 | bafetinib -0.106 | [6] -0.232
active: [5] 0.259 | gandotinib -0.217

CDC42BPA isoform 6 (UniProt Q5VT25)
inactive: alvocidib -0.099 | Tubastatin A -0.13 | [1] -0.015 | defactinib -0.002 | [2] -0.065 | encorafenib 0.017 | [3] 0.093 | alisertib -0.005 | [4] -0.019 | gefitinib -0.004 | lapatinib -0.029 | pictilisib -0.041 | crizotinib -0.061 | [5] 0.024 | duvelisib -0.007 | gandotinib -0.05 | tozasertib 0.032 | doramapimod 0.075 | bafetinib -0.056 | [6] 0.03

ATG4B (UniProt Q9Y4P1)
Sequence of UniProt Q9Y4P1 (Q9Y4P1 whole entry, looked up): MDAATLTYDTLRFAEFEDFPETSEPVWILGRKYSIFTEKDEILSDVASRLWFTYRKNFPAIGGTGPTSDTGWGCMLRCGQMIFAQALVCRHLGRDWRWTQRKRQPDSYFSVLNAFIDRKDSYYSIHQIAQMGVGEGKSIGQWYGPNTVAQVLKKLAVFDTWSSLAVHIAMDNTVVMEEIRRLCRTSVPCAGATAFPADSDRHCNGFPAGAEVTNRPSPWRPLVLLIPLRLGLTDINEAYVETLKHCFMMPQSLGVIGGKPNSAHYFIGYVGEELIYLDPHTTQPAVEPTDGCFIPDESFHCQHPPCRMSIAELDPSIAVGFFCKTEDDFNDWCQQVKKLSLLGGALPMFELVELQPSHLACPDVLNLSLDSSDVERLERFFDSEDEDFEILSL
inactive: alvocidib 0.052 | Tubastatin A -0.129 | [1] 0.025 | defactinib 0 | [2] -0.025 | encorafenib 0 | [3] -0.018 | alisertib 0.053 | [4] 0.02 | gefitinib -0.071 | lapatinib 0.012 | pictilisib -0.042 | crizotinib -0.087 | [5] 0.114 | duvelisib 0.01 | gandotinib -0.128 | tozasertib -0.013 | doramapimod 0.004 | bafetinib -0.008 | [6] -0.059

CBR1 (UniProt P16152)
Sequence of UniProt P16152 (P16152 whole entry, looked up): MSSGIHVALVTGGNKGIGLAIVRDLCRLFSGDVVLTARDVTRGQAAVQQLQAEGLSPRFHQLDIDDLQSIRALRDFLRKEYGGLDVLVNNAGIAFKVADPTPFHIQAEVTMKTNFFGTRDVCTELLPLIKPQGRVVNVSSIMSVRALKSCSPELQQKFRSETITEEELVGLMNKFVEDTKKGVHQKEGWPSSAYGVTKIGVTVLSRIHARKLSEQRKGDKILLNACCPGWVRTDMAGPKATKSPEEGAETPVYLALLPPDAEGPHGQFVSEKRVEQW
inactive: alvocidib -0.013 | Tubastatin A 0.015 | [1] -0.006 | defactinib 0.008 | [2] -0.041 | encorafenib 0 | [3] 0.02 | alisertib -0.024 | [4] 0.023 | gefitinib -0.068 | lapatinib 0.023 | pictilisib -0.027 | crizotinib 0.043 | [5] -0.082 | duvelisib -0.037 | gandotinib 0.001 | tozasertib 0.003 | doramapimod -0.044 | bafetinib 0.034 | [6] 0.032

CHAF1A (UniProt Q13111)
Sequence of UniProt Q13111 (Q13111 whole entry, looked up): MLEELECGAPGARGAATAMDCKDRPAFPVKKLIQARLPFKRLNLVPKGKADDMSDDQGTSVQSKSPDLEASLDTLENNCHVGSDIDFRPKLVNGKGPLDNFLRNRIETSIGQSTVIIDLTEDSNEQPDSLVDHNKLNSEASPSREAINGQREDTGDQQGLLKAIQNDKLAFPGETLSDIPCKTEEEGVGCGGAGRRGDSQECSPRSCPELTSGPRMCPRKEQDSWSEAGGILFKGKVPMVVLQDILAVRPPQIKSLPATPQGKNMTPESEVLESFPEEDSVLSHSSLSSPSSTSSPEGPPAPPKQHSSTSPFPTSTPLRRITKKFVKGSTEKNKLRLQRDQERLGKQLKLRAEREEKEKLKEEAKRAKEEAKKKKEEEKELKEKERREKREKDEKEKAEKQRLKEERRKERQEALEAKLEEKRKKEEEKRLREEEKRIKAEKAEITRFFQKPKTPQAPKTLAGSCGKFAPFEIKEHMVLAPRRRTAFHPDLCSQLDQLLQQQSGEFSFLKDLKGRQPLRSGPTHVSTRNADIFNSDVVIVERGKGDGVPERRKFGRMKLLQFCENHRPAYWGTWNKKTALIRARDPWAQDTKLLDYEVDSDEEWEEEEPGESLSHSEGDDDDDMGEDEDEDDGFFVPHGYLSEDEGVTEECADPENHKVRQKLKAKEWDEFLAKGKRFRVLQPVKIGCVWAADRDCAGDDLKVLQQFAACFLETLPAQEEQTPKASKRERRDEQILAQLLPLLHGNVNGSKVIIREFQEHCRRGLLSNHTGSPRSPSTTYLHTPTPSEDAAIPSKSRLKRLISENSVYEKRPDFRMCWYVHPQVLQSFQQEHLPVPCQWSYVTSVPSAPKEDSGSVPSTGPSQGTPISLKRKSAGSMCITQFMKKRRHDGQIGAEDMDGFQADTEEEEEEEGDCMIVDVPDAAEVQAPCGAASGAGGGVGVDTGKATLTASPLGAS
inactive: alvocidib -0.003 | Tubastatin A -0.089 | [1] -0.019 | defactinib 0.02 | [2] 0.038 | encorafenib 0.003 | [3] 0.063 | alisertib -0.107 | [4] -0.01 | gefitinib -0.065 | lapatinib 0.014 | pictilisib 0.063 | crizotinib 0.012 | [5] -0.054 | duvelisib -0.035 | gandotinib 0.009 | tozasertib -0.023 | doramapimod 0.026 | bafetinib -0.075 | [6] -0.005

BRAT1 (UniProt Q6PJG6)
inactive: alvocidib -0.018 | Tubastatin A -0.143 | [1] 0.031 | defactinib -0.046 | [2] -0.041 | encorafenib 0.01 | [3] 0.024 | alisertib -0.008 | [4] 0.018 | gefitinib -0.007 | lapatinib 0.026 | pictilisib -0.013 | crizotinib -0.103 | [5] 0 | duvelisib -0.001 | gandotinib -0.1 | tozasertib 0.017 | doramapimod 0.052 | bafetinib -0.014 | [6] 0.038

BORCS5 (UniProt Q969J3)
inactive: alvocidib -0.012 | Tubastatin A 0.043 | [1] -0.001 | defactinib 0.067 | [2] 0.032 | encorafenib 0.074 | [3] -0.09 | alisertib -0.014 | [4] 0.01 | gefitinib -0.079 | lapatinib 0.015 | pictilisib 0.096 | crizotinib -0.002 | [5] 0.037 | duvelisib 0.037 | gandotinib -0.038 | tozasertib 0.007 | doramapimod -0.011 | bafetinib -0.042 | [6] -0.006

C15orf41 (UniProt Q9Y2V0)
Sequence of UniProt Q9Y2V0 (Q9Y2V0 whole entry, looked up): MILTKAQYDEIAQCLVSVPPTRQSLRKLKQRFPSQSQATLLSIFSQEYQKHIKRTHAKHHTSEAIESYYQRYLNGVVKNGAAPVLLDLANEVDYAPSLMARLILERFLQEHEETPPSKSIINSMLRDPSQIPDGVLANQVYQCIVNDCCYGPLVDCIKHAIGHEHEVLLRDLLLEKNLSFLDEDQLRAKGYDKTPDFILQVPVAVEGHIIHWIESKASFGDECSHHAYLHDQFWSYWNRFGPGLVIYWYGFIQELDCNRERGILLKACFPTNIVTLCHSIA
inactive: alvocidib -0.002 | Tubastatin A -0.036 | [1] 0.039 | defactinib -0.13 | [2] 0.002 | encorafenib 0.126 | [3] -0.043 | alisertib 0.023 | [4] 0.09 | gefitinib 0.006 | lapatinib -0.078 | pictilisib 0.007 | crizotinib -0.033 | [5] 0.03 | duvelisib 0.059 | gandotinib 0.002 | tozasertib 0.102 | doramapimod -0.035 | bafetinib 0.009 | [6] -0.017

BPHL (UniProt Q86WA6)
Sequence of UniProt Q86WA6 (Q86WA6 whole entry, looked up): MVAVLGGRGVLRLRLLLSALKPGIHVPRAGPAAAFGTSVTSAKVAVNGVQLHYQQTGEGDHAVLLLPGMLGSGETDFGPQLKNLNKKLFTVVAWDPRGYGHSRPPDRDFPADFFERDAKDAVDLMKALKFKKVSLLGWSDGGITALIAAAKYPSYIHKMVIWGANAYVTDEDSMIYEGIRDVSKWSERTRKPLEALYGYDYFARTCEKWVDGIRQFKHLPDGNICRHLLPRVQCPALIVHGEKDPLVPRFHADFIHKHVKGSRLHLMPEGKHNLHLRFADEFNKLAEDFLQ
inactive: alvocidib 0.004 | Tubastatin A -0.006 | [1] -0.048 | defactinib 0.036 | [2] -0.137 | encorafenib -0.002 | [3] 0.004 | alisertib 0.085 | [4] -0.028 | gefitinib 0.009 | lapatinib -0.099 | crizotinib 0.099 | [5] 0.051 | duvelisib 0.061 | gandotinib -0.077 | tozasertib 0.034 | doramapimod -0.003 | bafetinib 0.132 | [6] -0.058
active: pictilisib -0.366

CARD11 (UniProt Q9BXL7)
Sequence of UniProt Q9BXL7 (Q9BXL7 whole entry, looked up): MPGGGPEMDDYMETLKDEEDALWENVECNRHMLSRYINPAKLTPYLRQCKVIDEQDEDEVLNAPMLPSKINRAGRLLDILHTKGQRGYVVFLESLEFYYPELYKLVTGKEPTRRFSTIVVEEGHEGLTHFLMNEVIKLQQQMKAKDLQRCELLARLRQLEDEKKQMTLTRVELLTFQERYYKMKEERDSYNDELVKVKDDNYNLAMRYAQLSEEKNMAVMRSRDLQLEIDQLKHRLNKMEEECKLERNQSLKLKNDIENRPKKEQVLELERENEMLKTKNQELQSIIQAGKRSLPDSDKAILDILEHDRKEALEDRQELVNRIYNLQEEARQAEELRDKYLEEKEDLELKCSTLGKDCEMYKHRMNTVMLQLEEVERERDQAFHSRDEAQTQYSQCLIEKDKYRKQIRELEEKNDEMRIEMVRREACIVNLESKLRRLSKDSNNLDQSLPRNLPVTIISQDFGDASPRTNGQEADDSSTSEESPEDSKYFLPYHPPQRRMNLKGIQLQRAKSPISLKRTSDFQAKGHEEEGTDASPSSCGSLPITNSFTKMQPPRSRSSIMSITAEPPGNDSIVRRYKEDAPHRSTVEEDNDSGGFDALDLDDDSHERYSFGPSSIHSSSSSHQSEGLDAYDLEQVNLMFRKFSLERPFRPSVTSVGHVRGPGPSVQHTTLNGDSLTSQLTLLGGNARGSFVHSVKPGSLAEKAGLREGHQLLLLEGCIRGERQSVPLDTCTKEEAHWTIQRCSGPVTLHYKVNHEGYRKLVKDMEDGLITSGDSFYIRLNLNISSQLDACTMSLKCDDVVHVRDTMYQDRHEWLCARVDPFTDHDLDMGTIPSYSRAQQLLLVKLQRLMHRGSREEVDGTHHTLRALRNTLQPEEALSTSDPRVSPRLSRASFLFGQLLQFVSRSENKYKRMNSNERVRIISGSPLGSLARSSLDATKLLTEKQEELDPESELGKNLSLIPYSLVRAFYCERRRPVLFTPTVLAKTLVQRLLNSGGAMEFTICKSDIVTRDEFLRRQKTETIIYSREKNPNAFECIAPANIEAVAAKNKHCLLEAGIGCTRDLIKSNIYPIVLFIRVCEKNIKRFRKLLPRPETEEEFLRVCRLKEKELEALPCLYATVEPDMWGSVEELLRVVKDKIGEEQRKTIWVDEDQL
inactive: alvocidib 0.073 | Tubastatin A -0.023 | [1] 0.022 | defactinib -0.005 | [2] -0.029 | encorafenib -0.021 | [3] 0.072 | alisertib -0.028 | [4] 0.025 | gefitinib 0.014 | lapatinib 0.001 | crizotinib -0.018 | [5] -0.025 | duvelisib 0.029 | gandotinib -0.035 | tozasertib -0.021 | doramapimod 0.028 | bafetinib -0.059 | [6] 0.038
active: pictilisib -0.287

ATE1 isoform 2 (UniProt O95260)
inactive: alvocidib -0.116 | Tubastatin A -0.008 | [1] 0.036 | defactinib 0 | [2] 0.038 | encorafenib -0.013 | [3] 0.109 | alisertib 0.021 | [4] 0.004 | gefitinib -0.038 | lapatinib 0.021 | pictilisib -0.058 | crizotinib 0.024 | [5] -0.089 | duvelisib -0.051 | gandotinib 0.076 | tozasertib -0.003 | doramapimod -0.071 | bafetinib -0.093 | [6] 0.029
